The structures appear in SMILES notation. Values joined by “and” are separate entries in the source; they are usually repeats but may differ in a detail not shown here. Equal entries are not always repeated. This is part of a sample that, as a whole, favours compounds with a hit. Of some 83,000 tested, about 20% had one in any assay.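 48-hour exposure, single concentration, 96-well plates; percent growth endpoint where 0 means no net growth. Active: below 10.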 Values without a mark were called inactive. Active and inactive are the calls of the source.

The experiment concerns MDA-MB-468 breast. In words: NCI-60 one-dose screen, 48 h (100 = growth as untreated, 0 = no growth, -100 = all killed). The following applies: 10 µM unless noted.
With `CCN(CC)CCNc1ccc(C)c2sc3cc(Cl)ccc3c(=O)c12`, the growth is 14.4%.

With `C/C(=N/N=C(N)N)c1ccc(N)cc1`, the growth is 75.5%.

`COc1cccc(CCC2CCCN(c3cc(C)nc(N)n3)C2)c1` (stereo not given): the growth is 26.1%.

For `CC(=O)Cc1nsc(NC(=O)c2ccoc2COc2ccccc2)n1`, the growth is 124%.

For `N#Cc1ccc(-n2cnc(NC(=O)[C@H]3CCN(C#N)C3)c2)cc1`, the growth was -38.1% (active).

With `CC1(c2ccc3ccccc3c2)CCC(=O)O1` (stereo not given), the growth is 100%.

On to `C/C(=C(/c1ccc(Cl)cc1)c1ccc(OCCN2CCCCCC2)cc1)c1ccccc1`, for which the growth was 72.5%.

As to `O=C(NCCO)C(F)(F)F`, the growth was 116%.

On to `Cc1ccc(NC(=O)c2ccc(CN3CC[C@H](N(C)C)C3)c(C(F)(F)F)c2)cc1Nc1nccc(-c2cncnc2)n1`, for which the growth was -36.5% (active).

Take `COc1ccc(/C=C/C(=O)c2cc3c(N)c(C(=O)Nc4cccc(Cl)c4C)sc3nc2C)cc1`: the growth was 17.1%.

For `CNS(=O)(=O)c1ccc(Cl)c(Cl)c1`, the growth was 101%.

Turning to `CN(C)CC(=O)Nc1nc(-c2cccc(NS(=O)(=O)c3cccc4c(N(C)C)cccc34)c2)cs1`, the growth was 62%.

Consider `COc1cc2cc3c(nc2cc1OC)CCN3Cc1ccc(NC(=O)Nc2ccc(F)cc2F)cc1`, for which the growth is 45.6%.

Consider `CCCCCCCCCCCCCCCCC(Br)C(=O)O` (stereo not given), for which the growth was 96%.

In the case of `O=C(NCOC(O)C(Cl)(Cl)Cl)NCOC(O)C(Cl)(Cl)Cl` (stereo not given), the growth was 106%.

Take `CSC1=NC(=Nc2c(C)cccc2C)C2(CCC(C(C)(C)C)CC2)N1c1ccc(Cl)cc1` (stereo not given): the growth is 38.3%.

`CC1(O)CC(c2nc(-c3ccc4ccc(-c5ccccc5)nc4c3)c3c(N)nccn23)C1` (stereo not given): the growth is 25%.

Regarding `NS(=O)(=O)c1ccc(C(=O)NN2C(=O)c3c(Br)c(Br)c(Br)c(Br)c3C2=O)cc1`, the growth is 111%.

On to `Nc1ccc(N=Nc2ccccc2)c2cc(S(=O)(=O)O)ccc12`, for which the growth was 109%.

Take `O=C(N/N=C/c1ccc([N+](=O)[O-])o1)c1[nH]c2ccc(Br)cc2c1-c1ccccc1`: the growth was 24.8%.

Regarding `CCCCn1c(=O)c(C2CNC(=O)c3ccccc3N2)cc2ccccc21` (stereo not given), the growth is 107%.

As for `COc1ccc2c(c1)oc1c(C)c3c(c(C)c12)C(=O)N(CCOS(C)(=O)=O)C3=O`, the growth was 127%.

In the case of `CCC1C(=O)COC1=O` (stereo not given), the growth was 103%.

`CC(C)(C)c1ccc([I+]c2ccc(C(C)(C)C)cc2)cc1`: the growth is -26% (active).

For the compound `CCOc1ccc(Nc2nc3c(s2)C(=O)c2ccccc2C3=O)cc1`, the growth is 68.8%.

Turning to `CC(C)(C)C(CCc1ccc(Cl)cc1)N1CCN(C2CCCCC2)CC1` (stereo not given), the growth is 58.3%.

In the case of `O=c1c2cc(Br)cc(Br)c2nc(-c2ccc(Cl)cc2)n1/N=C/c1cccc(F)c1`, the growth is 62.6%.

Turning to `CC1(C)C(=O)/C(=C\c2cccnc2)C[C@]2(C)[C@H]3CC[C@@H]4[C@@H](C(=O)/C=C/c5ccncc5)CC[C@@]4(C)[C@]3(C)CC[C@@H]12`, the growth is -5.14% (active).

For the compound `N#Cc1c(-c2ccccc2)cc(-c2c[nH]c3ccccc23)nc1-c1c[nH]c2ccccc12`, the growth is 93%.

`CCc1ccccc1NC(=O)c1sc2nc3c(cc2c1N)CCCC3`: the growth is 43%.

Consider `O=C(Oc1cccc2cccnc12)c1ccccc1`, for which the growth is 71.7% and 93.1%.

As to `CN(C)CCOc1ccc(-c2nc3sccn3c2-c2ccnc(S(C)(=O)=O)n2)cc1`, the growth was 98.8%.

As to `CC[C@H](CC[C@@H](C)[C@H]1CC[C@H]2[C@@H]3CC(=O)C4=CC(=O)/C(=C/c5ccc([N+](=O)[O-])cc5)C[C@]4(C)[C@H]3CC[C@]12C)C(C)C`, the growth was 104%.

Take `O=C1c2cccc3c(-c4ccc5c(c4)ncn5C4CCCCC4)ccc(c23)C(=O)N1CCO`: the growth was 78.9%.

As for `N#Cc1ccc(OCc2nc(N)nc(N)c2-c2ccc(Cl)c(Cl)c2)cc1`, the growth is 35.4%.

With `C=CC(=O)N1CCC(Oc2cc3c(Nc4ccc(Cl)c(Cl)c4F)ncnc3cc2OC)CC1`, the growth was -62.5% (active).

Take `O=C(Nc1cccc(-n2cc(-c3ccncc3)c(-c3ccc(Cl)c(O)c3)n2)c1)c1ccc(N2CCOCC2)c(C(F)(F)F)c1`: the growth is 66%.

For `Cc1cccc2c(=O)c3c(sc12)c(NCCNCCO)nc1ccccc13`, the growth is -19.1% (active).

Regarding `O=C1CCC(=O)N1CC1CC2CCC1C2` (stereo not given), the growth was 104% and 90.6%.

Turning to `COc1c2ccccc2c(OC)c2[nH]c(=O)ccc12`, the growth is 60.9%.

The record behind these values is PubChem BioAssay (NCI).
